Test results from article PMC5540273 (PLoS ONE, 2017).

Experiments:
Conditions in all cases: concentration: 1 μM, replicates: in singlicate; n = 1
TSSK1B = test system: TSSK1B
TSSK3 = test system: TSSK3
TTK = test system: TTK
TXK = test system: TXK
[1] = test system: TYK2(JH1domain-catalytic)
[2] = test system: TYK2(JH2domain-pseudokinase)
TYRO3 = test system: TYRO3
ULK1 = test system: ULK1
ULK2 = test system: ULK2
ULK3 = test system: ULK3
VEGFR2 = test system: T1, VEGFR2
T1 construct: gene KDR

VPS34 = test system: T2, VPS34
T2 construct: gene PIK3C3

VRK2 = test system: VRK2
WEE1 = test system: WEE1
WEE2 = test system: WEE2
WNK1 = test system: WNK1
WNK2 = test system: WNK2
WNK3 = test system: WNK3
WNK4 = test system: WNK4
YANK1 = test system: T3, YANK1
T3 construct: gene STK32A
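Note: KINOMEscan kinase panel screen.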

SMILES | %Inh (TSSK1B) [%] | %Inh (TSSK3) [%] | %Inh (TTK) [%] | %Inh (TXK) [%] | %Inh [1] [%] | %Inh [2] [%] | %Inh (TYRO3) [%] | %Inh (ULK1) [%] | %Inh (ULK2) [%] | %Inh (ULK3) [%] | %Inh (VEGFR2) [%] | %Inh (VPS34) [%] | %Inh (VRK2) [%] | %Inh (WEE1) [%] | %Inh (WEE2) [%] | %Inh (WNK1) [%] | %Inh (WNK2) [%] | %Inh (WNK3) [%] | %Inh (WNK4) [%] | %Inh (YANK1) [%]
c1ccc(-c2ccnc3[nH]ccc23)cc1 [SB-693578] | 28 | 2 | 6 | 28 | 63 | 73 | 0 | 33 | 0 | 33 | 32 | 0 | 27 | 10 | 23 | 0 | 11 | 48 | 37 | 0
CC(C)c1ccc(O)cc1Nc1ccnc2ccc(C(F)(F)F)cc12 [GW482059] | 0 | 3 | 2 | 19 | 23 | 0 | 0 | 20 | 0 | 8 | 0 | 15 | 0 | 0 | 5 | 1 | 0 | 0 | 0 | 0
O=C(Nc1n[nH]c2nc(-c3cccs3)c(Br)cc12)C1CCCC1 [SB-743341] | 24 | 0 | 37 | 7 | 0 | 7 | 1 | 26 | 32 | 0 | 28 | 0 | 0 | 0 | 22 | 0 | 5 | 0 | 3 | 24
CNc1cc(-c2ccc3c(N)n[nH]c3c2)nc(N)n1 [GSK2224810] | 0 | 31 | 0 | 0 | 7 | 43 | 0 | 36 | 17 | 5 | 25 | 0 | 0 | 1 | 5 | 0 | 0 | 19 | 88 | 36
CCc1ccc(-c2ccc3c(c2)-c2n[nH]cc2S(=O)(=O)N3C)cc1 | 0 | 0 | 0 | 14 | 0 | 5 | 0 | 0 | 0 | 0 | 0 | 4 | 0 | 14 | 0 | 23 | 2 | 3 | 0 | 0
COc1ccc(CSc2nnc(-c3ccc4c(c3)CCO4)o2)cc1 | 0 | 0 | 0 | 0 | 0 | 0 | 0 | 0 | 0 | 0 | 0 | 15 | 0 | 0 | 14 | 0 | 0 | 0 | 0 | 0
COC(=O)c1cccc(NC(=O)NC2CCN(c3ccnc(Nc4ccc(OC)cc4)n3)C2)c1 (stereo not drawn) [GSK1379746] | 13 | 7 | 0 | 8 | 33 | 51 | 0 | 0 | 3 | 9 | 0 | 0 | 0 | 7 | 0 | 11 | 4 | 51 | 46 | 0
CC(=O)c1c(C)c2cnc(Nc3ccc(N4CCNCC4)cn3)nc2n(C2CCCC2)c1=O | 0 | 0 | 92.1 | 5 | 0 | 0 | 0 | 0 | 45 | 0 | 6 | 0 | 0 | 0 | 0 | 0 | 0 | 0 | 0 | 16
CNCc1ccc2nc(NC(=O)c3ccc(C(C)(C)C)cc3)cn2c1 | 0 | 0 | 0 | 8 | 0 | 24 | 0 | 20 | 15 | 58 | 6 | 2 | 74 | 0 | 0 | 0 | 0 | 30 | 13 | 2
COC(=O)c1cccc(NC(=O)NC2CCN(c3ccnc(Nc4ccc(F)cc4)n3)C2)c1 (stereo not drawn) [GSK1379725] | 0 | 3 | 0 | 0 | 0 | 23 | 0 | 15 | 0 | 12 | 0 | 0 | 0 | 16 | 5 | 0 | 18 | 27 | 0 | 0
CN1c2ccc(-c3ccc(C(N)=O)cc3)cc2-c2[nH]ncc2S1(=O)=O | 0 | 0 | 5 | 0 | 45 | 83 | 0 | 0 | 9 | 6 | 21 | 0 | 3 | 14 | 0 | 6 | 0 | 4 | 0 | 0
O=C1NC(=O)C(c2ccc(Cl)cc2)=C1Nc1ccc(O)cc1 [SB-340867] | 0 | 0 | 100 | 18 | 0 | 0 | 0 | 0 | 0 | 10 | 0 | 2 | 0 | 0 | 0 | 0 | 48 | 0 | 0 | 0
Cn1cncc1-c1cc2c(Nc3ccc(OCc4ccccc4)cc3)ncnc2cn1 [GW281179] | 18 | 10 | 7 | 21 | 96.8 | 27 | 0 | 0 | 0 | 0 | 0 | 0 | 0 | 2 | 0 | 7 | 7 | 25 | 14 | 0
Nc1cccc(-c2ccc3c(N)n[nH]c3c2)n1 [GSK2192730] | 0 | 10 | 6 | 17 | 12 | 17 | 0 | 5 | 0 | 18 | 19 | 1 | 0 | 0 | 0 | 23 | 0 | 0 | 0 | 5
COc1ccc(Nc2nccc(-c3ccc(NC(=O)c4cc5cc(F)ccc5[nH]4)cc3)n2)cc1 [GSK1229496] | 0 | 22 | 0 | 0 | 23 | 0 | 0 | 0 | 0 | 8 | 0 | 2 | 0 | 7 | 0 | 0 | 14 | 18 | 51 | 0
COc1nccc(-c2c(-c3ccc(F)cc3)ncn2CCCN2CCOCC2)n1 [SB-282852] | 0 | 50 | 0 | 6 | 13 | 25 | 0 | 0 | 33 | 12 | 1 | 21 | 77 | 0 | 52 | 11 | 14 | 0 | 0 | 0
Nc1ncnc2occ(-c3ccc4c(c3)CCN4C(=O)Cc3cc(F)ccc3F)c12 [GSK2645446] | 0 | 4 | 0 | 0 | 2 | 3 | 0 | 0 | 0 | 0 | 0 | 0 | 0 | 0 | 13 | 1 | 14 | 38 | 60 | 0
CNC(=O)c1ccc(C)c(-n2c(C)cc(OCc3ccc(F)cc3F)c(Br)c2=O)c1 | 0 | 0 | 0 | 0 | 0 | 0 | 0 | 0 | 0 | 0 | 0 | 0 | 0 | 0 | 0 | 0 | 0 | 0 | 0 | 4
Cc1ccc(NC(=O)Nc2ccccc2)cc1-c1ccc(C(=O)Nc2ccncc2)cc1 [GSK1398471] | 0 | 0 | 2 | 0 | 0 | 0 | 15 | 12 | 0 | 7 | 0 | 0 | 0 | 26 | 0 | 0 | 36 | 0 | 0 | 9
CS(=O)(=O)CCNCc1nc(-c2ccc3ncnc(Nc4ccc(OCc5ccccc5)c(Cl)c4)c3c2)cs1.Cl [GW582764] | 19 | 8 | 0 | 6 | 30 | 35 | 0 | 5 | 0 | 3 | 0 | 0 | 50 | 0 | 16 | 6 | 13 | 45 | 60 | 0
Cc1ccc(NC(=O)c2ccc(Cl)cc2)cc1-c1ccc(C(=O)Nc2ccncc2)cc1 [GSK1398467] | 18 | 6 | 0 | 8 | 0 | 17 | 0 | 0 | 0 | 0 | 0 | 0 | 27 | 0 | 8 | 0 | 0 | 31 | 22 | 2
